Compounds with a hit are over-represented: about 3% of the library has one in this group of screens.
MITF TRPM1 inh = inhibitors of MITF-driven TRPM1 promoter in melanoma cells; SK-MEL-5 TRPM1 promoter luciferase, 24 h; inhibition, % at 12.5 µM; actives 0.83% (n = 330,000); AID 488899;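 active = mean inhibition across replicates of 60% or more, whatever share of single replicates reaches that level; inconclusive = some that reach 60%, reason not given; inactive = mean inhibition across replicates below 60%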
EBV LMP1 NFkB = inhibitors of Epstein-Barr LMP1-induced NF-kappaB reporter. LMP1-induced NF-kappaB luciferase reporter cells, luminescence. inhibition, % at 12.5 µM. actives 0.69% (n = 350,000). AID 504558; in the data active = inhibition above about 41%; inconclusive = no clear call, values can overlap the other calls;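 also: 0% = neutral control wells and 100% = reference inhibitor control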
MITF act = MITF TRPM1 promoter activation in melanoma cells; activation, % at 12.5 µM; SK-MEL-5 TRPM1-promoter luciferase, 24 h; % of positive control, neutral wells = 0; AID 588334; actives 0.75% (n = 300,000);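 active = mean activation of at least 80% with every replicate also reaching 80%; inconclusive = mean reaches 80% but some replicate falls short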;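 also: 0% = neutral control wells and 100% = parthenolide positive control wells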
TWEAK Fn14 block = TWEAK-Fn14 signaling inhibition. TWEAK-stimulated Fn14 reporter cells, luciferase luminescence, 8 h. inhibition, % at 10 µM. actives 2% (n = 360,000). AID 1159606; in the data active = inhibition above about 50%
TROY NFkB inh = TROY signaling inhibition; Q293 LMP1-TROYcd NF-kB luciferase reporter, 4 h; inhibition, % at 10 µM; actives 0.98% (n = 360,000);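 active = compounds whose plate-normalised and pattern-corrected inhibition of the luciferase reporter signal at the single screening dose is 50% or more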
LGR2 inh = blocks bursicon-induced cAMP signaling via Drosophila LGR2 | HEK293 LGR2, CRE-luciferase, bursicon-stimulated, 4 h | inhibition, % at 9.99 µM | actives 0.35% (n = 380,000) | AID 720647;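 active = drop in luminescence signal, shown as inhibition above about 50% in the replicate tests, limit read from the data, passing the limit was not always enough; inconclusive = probably only some replicates passing the limit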;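 also: agonist challenge used bursicon conditioned medium at about half maximal strength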
The depositor's hits bear a star; ? = inconclusive; · = not tested or not shown.

SMILES | MITF TRPM1 inh | EBV LMP1 NFkB | MITF act | TWEAK Fn14 block | TROY NFkB inh | LGR2 inh
CCN1C(=O)S/C(=C/c2ccc(Sc3nc4ccccc4[nH]3)o2)C1=O | 6 | 24 | -6 | 79* | 32 | 8
C=C1C(=O)[C@@]23[C@H](O)C[C@@H]4C(C)(C)CC[C@H](O)[C@@]4(C)[C@@H]2CC[C@@H]1[C@H]3O | 93* | 94* | -92 | 95* | 28 | 59*
Nc1nc(Nc2ccccc2)nc2ccccc12 | -33 | -12 | · | 40 | -13 | ·
CN(C)C(=O)C[C@H]1C[C@H]2c3cc(NC(=O)c4ccc5c(c4)OCO5)ccc3O[C@H]2[C@@H](CO)O1 | · | · | · | · | · | 1
O=C(O)C[C@@H]1C[C@H]2c3cc(NC(=O)NC4CCCC4)ccc3O[C@H]2[C@@H](CO)O1 | · | · | · | · | · | 1
C[C@H]1CN([C@@H](C)CO)C(=O)c2c(c3ccccc3n2C)-c2ccccc2CO[C@@H]1CN(C)Cc1ccccc1C(F)(F)F | · | · | · | · | · | 23
COc1ccccc1C1CC(c2cccs2)=Nc2ccccc2S1 (stereo not given) | -5 | -30 | 3 | -7 | -15 | ·
NS(=O)(=O)c1ccc(Sc2ccccn2)c([N+](=O)[O-])c1 | 1 | 2 | · | 13 | 4 | -9
O=C(NC12CC3CC(CC(C3)C1)C2)c1ccc(Br)o1 | -2 | 8 | 5 | 2 | -27 | 13
COc1ccc(S(=O)(=O)N2CCN(CC(=O)Nc3cccc(F)c3)CC2)cc1 | 3 | -1 | -5 | -8 | -14 | -17
Cc1nc(Nc2nc3ccccc3o2)nc(C)c1C | -3 | 8 | 5 | 57* | 17 | ·
Cn1c(=O)c([N+](=O)[O-])c(-n2ccnc2)c2ccccc21 | 89* | -1 | -89 | 22 | -2 | 16
CC(=O)Nc1ccc(C2=NNC(=Nc3cccc(S(=O)(=O)N(C)C)c3)SC2)cc1 | -5 | 4 | 8 | 62* | 17 | ·
CC(C)(C)NC(=S)Nc1ccc(Br)cc1 | -12 | -4 | 12 | 7 | -8 | ·
CC(=O)/C(N=Nc1ccc2c(c1)OCCO2)=C(\C)O | 11 | -1 | -4 | 77* | 27 | 13
CCCCCCC(=O)N(O)C1CC(=O)N(Cc2ccccc2)C1=O (stereo not given) | 5 | 52* | · | -80 | -16 | ·
C[C@@H]1CN([C@@H](C)CO)C(=O)Cc2cc(NC(=O)Nc3ccc(C(F)(F)F)cc3)ccc2O[C@@H]1CN(C)S(C)(=O)=O | · | · | · | · | · | -18
C[C@H](CO)N1C[C@H](C)[C@H](CN(C)C(=O)NC2CCCCC2)Oc2ccc(NS(=O)(=O)c3cn(C)cn3)cc2C1=O | · | · | · | · | · | 2
C[C@H]1CCCCO[C@@H](CN(C)S(=O)(=O)c2cn(C)cn2)[C@@H](C)CN([C@@H](C)CO)C(=O)c2cc(NC(=O)CCC(F)(F)F)ccc2O1 | · | · | · | · | · | -1
N#CCC(=O)N/N=C\c1cc(Br)ccc1OC/C=C/c1ccccc1 | -96 | -8 | 93* | -19 | -12 | -33
CCOC(=O)N/N=C\c1ccccc1OC/C=C/c1ccccc1 | -48 | -36 | 49 | -31 | -46 | -48
COc1ccc(CCN2CCC(Nc3nc4ccccc4n3Cc3ccc(F)cc3)CC2)cc1 | 96* | -25 | -96 | -9 | 0 | 36
Fc1ccccc1-c1csc(=Nc2cccnc2)n1CCCn1ccnc1 | -10 | 2 | 15 | 55* | 25 | ·
CSc1ccc(NC(=O)Nc2cc(C)ccn2)cc1 | -34 | 11 | 36 | 69* | 34 | 58*
Cc1ccc(-n2cc(C(=O)c3ccc(F)cc3)nn2)cc1Cl | -77 | -35 | 72 | 53* | 41 | ·
SMILES | MITF TRPM1 inh | EBV LMP1 NFkB | MITF act | TWEAK Fn14 block | TROY NFkB inh | LGR2 inh
COc1cc(NS(=O)(=O)c2ccc(C)cc2)c2ncccc2c1 | 74* | -6 | · | 107* | 28 | ·
C[C@@H]1CCCCO[C@@H](CN(C)S(=O)(=O)c2ccc(F)cc2)[C@@H](C)CN([C@@H](C)CO)C(=O)c2cc(NC(=O)Cc3ccccc3)ccc2O1 | · | · | · | · | · | 2
O=C1CC(SC(=NCc2ccc3c(c2)OCO3)Nc2ccccc2)C(=O)N1 (stereo not given) | -4 | 55* | 9 | 1 | -11 | ·
COc1ccc(C(CC(=O)c2ccccc2)CC(=O)c2ccccc2)cc1 | -4 | -1 | · | -24 | -23 | 21
C[C@H](CO)N1C[C@H](C)[C@@H](CN(C)Cc2ccccc2)Oc2ccc(NC(=O)Cc3cn(C)c4ccccc34)cc2CC1=O | · | · | · | · | · | 1
O=C(Nc1cc(S(=O)(=O)N2CCOCC2)ccc1O)c1ccc(S(=O)(=O)N2CCCCC2)cc1 | -11 | -1 | 8 | 0 | 2 | -10
O=C(NCCCc1ccccc1)C1CC(=O)N(c2ccc3c(c2)OCCO3)C1 (stereo not given) | 4 | 8 | -4 | 71* | 26 | ·
Cc1ccccc1Oc1ccc(NC(=O)C2CC=CCC2C(=O)O)cc1 (stereo not given) | -9 | 1 | 7 | 7 | -3 | -10
CO[C@@H]1CN(C)C(=O)c2cc(NC(=O)C3CCOCC3)ccc2OC[C@@H](C)N(Cc2cccnc2)C[C@@H]1C | · | · | · | · | · | -2
O=C(CCS(=O)(=O)c1ccccc1)Nc1ccc(-c2nc3ccccc3s2)cc1 | -24 | -30 | 23 | -11 | -11 | -78
CCN(CC)c1ccc2c(Cl)c(Br)c(=O)oc2c1 | 54 | -4 | · | 85* | 43 | ·
O=C(CC[C@H]1O[C@@H](n2ccc(=O)[nH]c2=O)[C@H](O)[C@@H]1O)N[C@H](Cc1ccccc1)C(=O)NCC1CCCCC1 | · | · | · | -8 | 10 | 1
Cc1sc2ncnc(N3CCC(C(=O)N(C)CC(=O)Nc4ccccc4Br)CC3)c2c1C | -5 | 0 | 8 | 51* | 30 | 8
CCn1cnc2cc(NC(=O)c3cccs3)ccc21 | -86 | -11 | 95* | -6 | -25 | -35
CN(CC(=O)Nc1cccnc1)S(=O)(=O)c1ccc(Br)cc1 | 2 | 50* | -1 | -12 | 17 | 0
CNC(=O)OCc1nc(SSC(C)(C)C)n(C)c1COC(=O)NC | 58 | 13 | -59 | 89* | -8 | -5
N#Cc1ccc(NC(=O)CSc2cn[nH]n2)cc1 | -5 | -2 | 7 | 90* | -3 | 8
CC(=O)c1cccc(Nc2nc(N3CCOCC3)nc(N3CCOCC3)n2)c1 | -14 | 0 | 18 | -15 | -2 | 13
COc1ccc(C2=CSC3=NCCN23)cc1F | 0 | 2 | -2 | -6 | 54* | ·
COc1ccc(-c2nc(-c3ccc(NC(=O)c4ccc(Br)o4)cc3)no2)cc1OC | 3 | 6 | -2 | -115 | -57 | ·
CC1CCCN(C(=O)CSc2nnc(-c3cccs3)o2)C1 (stereo not given) | -92 | -2 | 89* | 30 | -31 | -30

Screening results: PubChem, several laboratories
